Whole data set: some 59,000 sequences, median the read-out near -0.00055, cut for the lowest 2% near -2. This is one part of a sample in which the lowest values are shown more often than they occur.
Assay: Identification of proteins required for the processing of the EWS-FLI1 nascent transcript;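 also: robust z of luciferase light less the median z of siRNAs with the same seed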
Details: TC32 Ewing sarcoma NR0B1-luc vs CMV-luc (EWS-FLI1 target promoter against control promoter), 48 h; screened at 20 nM (by protocol)
Summary of the method: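 Three siRNAs per gene, each in a separate well at 20 nM, were transfected into TC32 cells bearing either reporter construct. Luminescence was measured two days on, and per-gene comparison relied on seed-corrected Z values.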

Sequence | seed-corrected z-score
UACUUGACUGAAAUGUCUC against ZNF829 | -0.616
UUCUACUCUAGCAAUUUCC against NDC80 | -2.12
UCAGUUUGGAAUGAGGAGG against LOC345051 | -0.469
UUUAGUGUCAGUUGAUUUG against CPXCR1 | 0.162
AUACUUGACAUCACCAACC against CDKL2 | -0.981
UUUAUCGAAAGCAAAAUUG against MTPAP | 0.577
AAGGCAACAGUGUCCCAUG against SMIM22 | -1.28
UAUUCUGAGAUGCGAAGGC against SLC26A11 | 0.879
UGCAUUCCGGCUGUGAUCG against LINC00152 | -0.804
UUGUUGUAAAGCACGAUGU against CHRNB4 | -0.439
UUUCGGUACGUGUAGUAGC against STRA6 | 0.803
UAUCAUUGCGUGUUGCUGC against BBOF1 | 0.0553
UACUUUACGUUCUUCGAUC against PAGE4 | 0.246
AACUUGAGGAGGGUAAGUG against SERPINF2 | -2.44
UUCUUUAGCAACAUCACAG against CBR4 | 0.335
AAUCUUUGGAGUACGCUGG against B2M | -0.0765
UUCUUUGCCCGCUUGAGCU against CCDC86 | -0.859
UAUUAUUGAUGCGACAUCC against CNGB3 | 0.631
UUGUUAUGAAUGUACAUCG against TMEM181 | -5
UUUCUUAGAUGAGACAUUG against EBLN2 | -12.2
UAAUGUACAUCUCUCGUCC against CNGA1 | -2.2
AAUGUGAUCAAAAAUAGCC against NAT2 | 0.2

Sequence | seed-corrected z-score
UCUGUUCCAAUACUGCUUG against CD209 | -0.501
AAACAGGAAGGUGCUAUCG against GALT | -0.3
UUUUGGGUGUGGACCUUGC against NPFF | 0.585
UUCAAUGCAAGCAAGCUUG against OR4L1 | 0.45
UGCAGGAUGACCAAAGUGC against LGALS14 | 0.705
AUAGUAAGCAGCCUUCUGC against HOXD3 | -3.99
CUUCAUAGUGGUGUCCACG against MUC3B | -0.292
UGUCUGAUUCAUUAUGAGC against CCDC74A | -0.71
UUCAAUUCUACUGAUCAUC against CSNK1A1 | 0.146
ACCUUGACCACACUUAUUU against VSTM2L | -1.03
AUCCGAACCAGGUAGACAC against PRTG | 0.374
UUGUCUCUCACUCAGAUUG against HOXB9 | 0.619
AUAGUUGCGGAUGAAGUCU against KAZN | -3.51
UAUCUUGACCAAAUAAACC against MPC2 | 0.235
UAACAUCUUGGAGCACUAC against CCDC54 | -0.239
UUAGGGAUGACGUGGGUGC against GRIN1 | -2.06
UAUAUGUCUCGCAUUUGCC against TRE17 | -1.17
UCAUUGUCCGAUGCCUUGG against SLCO1B3 | -0.953
UUUUGAGCCUCAGCACUCC against RGL3 | -0.0402
AUAGGGCACAUCUUGUAGG against CSDC2 | 0.0846
UUAAAGACUUCAUAAAAGC against SLC25A3 | -0.603
ACAGAUAUAACACUCAUCG against ANO10 | -0.322

Sequence | seed-corrected z-score
AAACUAUACACGGUCGUCC against RFESD | -0.265
ACCGUUAAAACAAGCUUCG against NBAS | 0.0519
UCCGUAUCCAGCUCGUCCU against NXNL1 | -1.17
UCGGCGAUGUAGGAGAUGG against APBA2 | 0.0663
UUGAGGUUACUGGAGCUGC against ZNF683 | -0.208
UAAAGUACUGUCGUCAAUG against STOX2 | -2.26
UUAUCUCCAGCUAUGCUGU against LOC440292 | 1.49
ACUUGUAACAGAUCAGCUC against TKFC | 0.791
UUCAGAUGUCCGUCUAUGC against ABLIM3 | 0.714
UAAUUGAGGGAGCAAAGGC against FAM53A | -0.541
AACCUGUAUGCAUCAACUG against BMS1P11 | 2.32
UUCUUCUAAAACAUCCUCG against GLE1 | -0.174
UUUUGGUCGUCGUUCUUCU against COMP | -2.12
UAAGUAGACGUGCAGAUCA against MFSD6L | 0.136
UUAUGUUUUCCUACUCCAC against TCEAL1 | -2.4
UUUGGUGACUGGACCGUUC against TRIM24 | -0.553
UUCUGGUUCACCGUCUUCC against SLC13A2 | -1.96
UGUACUUUAAUAGAGAUAC against MRPS10 | -0.197
UGAGCGAUUGUUAAAUGCC against ZNF781 | -0.576
UGAGCUACAUGUGAAGGCC against ZNF35 | -0.965
UUGGUGCACAGCCUGGUAC against TSPAN32 | -0.435
UCCUGGAUACCUAACACCC against USP26 | 0.09

Sequence | seed-corrected z-score
UCCAUAUCCCAUGACAUGC against SLC17A6 | -0.139
AAUAAGACUCCUAAAAUCC against OR2A25 | -2.04
UCCUUUAACAACAAGUUGU against IL10 | -0.0724
UAGGGUACAUCGUAGGGAG against MYO15A | -0.369
UCACUGAUUCUAGAUGAUG against SPIN3 | -0.422
UACCCAUACGGAGUAGCGA against ASMTL | -0.0723
UUAAUUGCAUUUGCAGACC against CCDC171 | 0.492
UUGCAUUUUAUCACAGUAG against LY96 | -0.122
UUCGAUGUCACAGGUCUGC against RGS14 | -0.247
ACCAUUGUCAUUGCCUUGC against 1-Mar | -1.24
UCAACACCCAGGUAGCGGA against DUSP26 | -2.05
AACCUGAUAAUAACCAGAU against FAM96A | 0.457
UUAAGUAUUGGAUUUCAUA against DEFB116 | 0.226
UGGAUUGUAACCUUUCAUC against EIF2B5 | -0.151
UACGUUAGGACGGCUCAGG against RLTPR | -1.06
UAUCGCUCCUGACUAUUGC against PPP1R10 | -0.157
AAGGUUGCUAUACGUGGGC against C19orf35 | -2.85
UUCGUGCUGGGUUAUCUCG against COL24A1 | 0.737
UACUUUGCGACCAUUUAGG against PABPC3 | -1.3
